IMPase Li inh: IMPase inhibition in cells with lithium potentiation | 0.35% of 210,000 active | Potency, µM (doses to about 59.4 µM), without a hit: top-dose activity, negative = IMPase inhibition, hits mostly inhibitors | CHO-M1 cells, IP1 TR-FRET (IP-One), carbachol + lithium;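 note: IP1 builds up when IMPase is blocked and the TR-FRET signal falls; plate controls were basal vehicle for no effect and high inhibitor control for full effect; nearly all actives have a fitted effect of over 50% in size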
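Lithium-sensitised IP1 accumulation assay; M1-expressing CHO cells treated 30 min at 37C with compound. Competitive antibody detection by time-resolved FRET followed a 10 min room-temperature lysis step.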
ERK EGF inh: blocks ERK signaling stimulated by EGF; 0.41% of 130,000 active; HEK293-V1b, EGF-stimulated phospho-ERK AlphaScreen; AID 1454; Potency, µM (highest dose often 11.5 µM), without a hit: at the top dose activity change, negative = inhibition, most hits filed as inhibitors;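 note: plate controls were stimulated vehicle wells for no effect and unstimulated vehicle basal for full effect; nearly all actives have a fitted effect of over 55% in size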
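Phospho-ERK1/2 measured by AlphaScreen (SureFire) after 5 min 25 nM EGF stimulation of V1b-expressing HEK293 cells preincubated 30 min at 37C with titrated compounds; data scaled to DMSO and EGF controls, Hill-fitted AC50.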
NPSR antagonist: neuropeptide S receptor (human) antagonism, cAMP; Q6W5P4; CHO-NPSR cells, cAMP TR-FRET, antagonist mode; Potency, µM (series often up to 38.3 µM), for the others: at the highest dose activity change, negative = inhibition, hits mostly inhibitors; 1% of 220,000 active; note: nearly all actives have a fitted effect of over 50% in size
Target sequence (Q6W5P4 whole entry, looked up): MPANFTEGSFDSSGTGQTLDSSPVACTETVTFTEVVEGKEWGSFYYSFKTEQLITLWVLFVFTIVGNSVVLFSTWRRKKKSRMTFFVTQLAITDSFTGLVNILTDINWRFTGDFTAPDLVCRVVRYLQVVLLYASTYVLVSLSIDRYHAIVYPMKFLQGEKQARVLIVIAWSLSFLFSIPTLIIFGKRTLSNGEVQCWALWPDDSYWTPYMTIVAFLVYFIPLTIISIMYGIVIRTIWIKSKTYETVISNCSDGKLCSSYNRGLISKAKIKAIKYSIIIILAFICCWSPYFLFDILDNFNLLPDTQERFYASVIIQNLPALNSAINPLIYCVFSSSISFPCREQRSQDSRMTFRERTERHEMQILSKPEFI
The depositor's hits bear a star; u = inconclusive; x = no result shown; [ ] = another dose, or the depositor's remark. Many of the other results were omitted from the sample, so hits are more common in it than they were. Calls come from the whole dose curve; as a rule, active = well fitted curve in the direction sought with a large enough effect; inconclusive = small, poorly fitted or top-dose-only effect, or another doubt; inactive = no such curve, though single readings can be large; an effect the other way counts as inactive or inconclusive. Unless noted, % is set by controls: 0 for no effect and ±100 for the full control effect; potency is the fitted concentration of half-maximal effect.

SMILES	IMPase Li inh	ERK EGF inh	NPSR antagonist
CC1=CC(=O)C(C(C)C)=C/C1=N/OS(=O)(=O)c1ccccc1	x	u	3.98µM*
Cc1cc(C)c(C)c(N=Nc2nc3ccccc3n2C)c1C	16.0%	14.1µM*	u
Cc1ccc2c(c1)c1ccc3c(c1n2C)C(=O)C=CC3=O	x	u	7.94µM*
C=CCN1c2ccccc2[C@]23C[C@@H](C(=O)OC)N(C(=O)COCc4ccccc4)C2=NC(C(=O)OC)=C(C(=O)OC)[C@H]13	5.1%	x	x
COCCn1c(SCC(=O)Nc2ccc(NC(=O)c3ccco3)c(OC)c2)nc2ccccc2c1=O	4.8%[38.3 µM]	x	-14.9%[46.1 µM]
CC1=NOC(=O)/C1=C\c1ccc(-c2cccc(Cl)c2)o1	9.5%[38.3 µM]	x	u
O=c1c(C(c2ccccc2)c2c(O)sc3ccccc3c2=O)c(O)sc2ccccc12	20.0%[38.3 µM]	u	10µM*
O=C(O)c1ccc(N2C(=O)/C(=C/c3ccc(-c4ccc([N+](=O)[O-])cc4)o3)C=C2c2ccccc2)cc1	11.5%	u	10µM*
COc1ccc(CCNC(=O)CSc2ccccc2)cc1OC	-4.7%	0.6%	18.0%
CC(C)CC(=O)/C(=C\c1ccc(Cl)cc1Cl)n1cncn1	3.5%	28.2µM*	-5.8%
O=C1c2cccc([N+](=O)[O-])c2C(=O)N1c1ncn[nH]1	-3.9%	x	x
COc1ccc(Oc2c(Cl)cnn(-c3ccc(F)cc3)c2=O)cc1	-3.1%	x	u
S=C(Nc1ccc(Cl)cc1)c1nc2ccccc2s1	11.2%[38.3 µM]	x	-11.5%[46.1 µM]
COc1ccc(C)cc1NC(=O)N1CCCc2ccccc21	25.1µM*	-7.5%[57.5 µM]	32.4%
CC1=NN(c2ccccc2)C(=O)C1N=Nc1ccc(N)cc1 (stereo not drawn)	-0.3%	x	-18.6%[46.1 µM]
CO[C@H]1C=CO[C@@]2(C)Oc3c(C)c(O)c4c(O)c(c(C=NN5CCN(C)CC5)c(O)c4c3C2=O)NC(=O)C(C)=CC=C[C@H](C)[C@H](O)[C@@H](C)[C@@H](O)[C@@H](C)[C@H](OC(C)=O)[C@@H]1C	40.1%	u	-57.6%
Cc1ccc(NNC(=O)Nc2ccc(Cl)cc2)nn1	x	2.0%[57.5 µM]	-5.9%
CN(C)c1ccc(/C=C/c2ccc3c4ccccc4ccc3[n+]2-c2ccccc2)cc1	116.5%	25.1µM*	10µM*
O=S(=O)(c1cccc(NC(=S)N2CCN(c3ccc(F)cc3)CC2)c1)C(F)F	4.6%	u	-32.9%
Cc1cc(C)c(O)c(-c2cc(C(=O)Nc3ccc(S(=O)(=O)N4CCOCC4)cc3)[nH]n2)c1	54.8%[38.3 µM]	x	12.6µM*
Cn1c(=O)c(-c2cc(F)cc(F)c2)nc2cnc(Oc3cccc(Cl)c3)nc21	-0.6%	-0.6%	x
CC[C@H](C)N(C)C(=O)c1cc2ccccc2c(-c2ccccc2Cl)n1	16.2%	-0.8%	x
O=C(O)/C=C/C(O)c1ccc(Cl)cc1 (stereo not drawn)	-7.8%	4.8%	-3.8%[46.1 µM]
CCOC(=O)C1CCN(C(=O)c2ccccc2NS(=O)(=O)c2ccc(F)c(F)c2)CC1	-0.5%	9.0%	-2.7%
Cc1cccc(CNc2ccnc(-c3ccccc3C(F)(F)F)n2)c1	20.3%	x	x
SMILES	IMPase Li inh	ERK EGF inh	NPSR antagonist
COc1ccc(-n2c(=O)c(-c3cccs3)nc3cnc(Nc4cccc(OC)c4)nc32)cc1	1.0%	-10.6%	x
CC1=CC(C)(C)Nc2ccc(OC(=O)CN3C(=O)c4cccc5cccc(c45)C3=O)cc21	32.0%[38.3 µM]	x	0.8%[46.1 µM]
CN1CC(c2ccccc2)C2(SC(=S)N(Cc3ccco3)C2=O)C12C(=O)Nc1ccccc12 (stereo not drawn)	22.4%[38.3 µM]	x	10µM*
CS(=O)(=O)c1ccc(/C=N\NC(N)=S)cc1	1.2%	x	x
COc1ccc(O[C@H]2C=C[C@@H](c3ccccc3)O[C@@H]2COC(=O)CC/C(C)=N/O[C@@H](C)CN2CCCCc3nc(C)c(C)cc32)cc1	33.0%	1.1%	15.8µM*
Cc1ccc(C(=O)C2=C(O)C(=O)N(c3ncccn3)C2c2cccc(Cl)c2)o1 (stereo not drawn)	u	x	3.2%[46.1 µM]
CCc1nnc(NC(=O)CSc2ccc(-c3cccs3)nn2)s1	3.98µM*	21.2%	-9.7%
CCOC(=O)c1sc2nc(CC(=O)OC)nc(NCCN3CCOCC3)c2c1C	16.4%[38.3 µM]	x	-13.0%[46.1 µM]
Cc1cc2sc3ccccc3c(=O)c2c(C)c1O	-3.9%	-1.9%	-18.7%
Cc1ccc(-c2nc(Nc3ccc(N4CCOCC4)cc3)c3ccccc3n2)cc1	x	u	12.6µM*
Cc1c2cc(O)c(=O)cc-2oc2cc(O)c(O)cc12	43.2%[38.3 µM]	1.0%[57.5 µM]	-7.8%
N#Cc1ccc(CN2CC[C@@]3(CCCN(S(=O)(=O)c4ccccc4)C3)C2)cc1	19.0%	-8.5%	x
COc1ccc(NC(=O)c2cc3c(=O)n(C)c4ccccc4c3n2C)cc1OC	14.4%[38.3 µM]	x	-25.1%[46.1 µM]
COc1ccc(N2C(=O)c3ccccc3C2=O)cc1	8.1%	-0.5%	6.6%
CC1(C)S[C@@H]2[C@H](NC(=O)C3(N)CCCCC3)C(=O)N2[C@@H]1C(=O)O	-6.4%	x	x
N=C(N)c1ccc(-c2ccc(-c3ccc(C(=N)N)cc3)o2)cc1	-3.8%	x	x
COc1ccccc1N1CCN(/N=C/C=C/c2ccccc2[N+](=O)[O-])CC1	x	20µM*	58.9%
O=C(NC(Nc1nc2ccc([N+](=O)[O-])cc2s1)(C(F)(F)F)C(F)(F)F)c1ccccc1Cl	22.2%	-4.5%	7.94µM*
CN(C)c1ccc(/C=C/c2cccc[n+]2[O-])cc1	x	2.8%[57.5 µM]	-3.0%
N=C1S/C(=C\c2ccco2)C(=O)N1c1ccc2c(c1)OCO2	1.1%	0.0%	-12.8%
O=C(Nc1nc2nccc(-c3ccccc3)n2n1)c1ccc(F)cc1	10µM*	-4.9%	-4.8%
COc1ccc(C(=O)Nc2nc3ccc(S(C)(=O)=O)cc3s2)cc1	u	1.9%	u
COc1ccc(-c2cn[nH]c2-c2ccc(OCc3ccc(F)cc3)cc2O)cc1OC	x	u	-50.8%
CCCCC(=O)Nc1cc2nn(-c3ccc(OC)cc3)nc2cc1C	u	x	-2.5%[46.1 µM]
CCN(CC)C(=S)SCC(=O)Nc1ncc2c(n1)CC(C)(C)CC2=O	x	-18.8%[57.5 µM]	1.3%
SMILES	IMPase Li inh	ERK EGF inh	NPSR antagonist
Cc1cccc(CS(=O)(=O)c2nnc([C@H](Cc3ccccc3)NC(=O)OC(C)(C)C)o2)c1	21.3%[38.3 µM]	x	u
Cc1sc(NC(=O)CSC2=NCCS2)nc1-c1ccccc1	18.1%[38.3 µM]	x	-14.3%[46.1 µM]
Cc1ccc(Nc2ncnc3ccccc23)cc1	8.8%	25.1µM*	19.3%
Cc1ccc(N=N/C(=C\O)C(=O)c2ccncc2)cc1	23.8%[38.3 µM]	x	10µM*
O=C(Oc1c(CN2CCOCC2)cc(Cl)c2cccnc12)c1ccc(F)cc1	52.2%[38.3 µM]	x	5.01µM*
Cc1ccc2c(c1)c1ncnc(N3CCOCC3)c1n2C	-6.0%[38.3 µM]	x	-12.2%[46.1 µM]
COC(=O)CSc1nc(N)c(C#N)c(-c2ccc(O)cc2)c1C#N	x	6.1%[57.5 µM]	43.1%
c1ccc(CN2CCN(c3nc(NCc4ccco4)c4ccccc4n3)CC2)cc1	46.3%[38.3 µM]	x	10µM*
COc1cc(NS(=O)(=O)c2ccc(NC(=S)NC(=O)/C=C/c3ccc(F)cc3)cc2)ncn1	x	-3.0%[57.5 µM]	31.3%[7.67 µM]
Cn1c(=O)c(-c2ccc(Cl)cc2)nc2cnc(Oc3cccc(Cl)c3)nc21	12.6µM*	x	x
Cc1cnc(CNc2ncncc2-c2ccc(N(C)C)cc2)cn1	19.9%	x	x
COc1ccc2c(c1)c1ccc3c(c1n2C)C(=O)C=CC3=O	x	31.6µM*	u
Cc1ccc(C2CC(=O)C=C(Nc3ccc(Cl)cc3)C2)cc1 (stereo not drawn)	-0.1%	2.5%	-13.2%
CCOC(=O)c1ccc2c(c1)NCc1cccc(OC)c1O2	x	-1.9%[57.5 µM]	3.2%
